Laboratory results: PubChem BioAssay (NCI)
About 83,000 compounds went through this panel and 20% of them were active in at least one assay; those are over-represented in the sample as a whole.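 Single-concentration screen, 48 h exposure, 96-well plates. Endpoint: percent growth. Below 10 = active.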 A number with no mark means an inactive call. Active and inactive are the calls of the source.

Tests used:
Assay in all cases: NCI-60 one-dose screen, 48 h (100 = growth as untreated, 0 = no growth, -100 = all killed)
NCI-H23 lung = system: NCI-H23 lung
NCI-H226 lung = system: NCI-H226 lung
NCI-H322M lung = conditions: 10 µM unless noted
HOP-62 NSCLC = system: HOP-62 NSCLC
NCI-H460 lung = system: NCI-H460 lung
HOP-92 NSCLC = system: HOP-92 NSCLC
NCI-H522 lung = system: NCI-H522 lung
A549/ATCC NSCLC = system: A549/ATCC NSCLC
786-0 renal = system: 786-0 renal
COLO 205 colon = system: COLO 205 colon
DU-145 prostate = system: DU-145 prostate
K-562 leukemia = system: K-562 leukemia
MALME-3M melanoma = system: MALME-3M melanoma
MDA-MB-231 breast = system: MDA-MB-231 breast
RXF 393 renal = system: RXF 393 renal
SF-268 CNS = system: SF-268 CNS
SF-295 CNS = system: SF-295 CNS
SF-539 CNS = system: SF-539 CNS
UACC-257 melanoma = system: UACC-257 melanoma
M14 melanoma = system: M14 melanoma

COc1cc(F)c(/C=C/c2cc(/C=C/c3cc(OC)c(OC)cc3F)n(-c3cc(F)cc(F)c3)n2)cc1OC
growth (NCI-H23 lung; 10 µM unless noted): -20.2% (active) | growth (NCI-H226 lung; 10 µM unless noted): 98.1% | growth (NCI-H322M lung): 15.2% | growth (HOP-62 NSCLC; 10 µM unless noted): 85.8% | growth (NCI-H460 lung; 10 µM unless noted): 47% | growth (HOP-92 NSCLC; 10 µM unless noted): 80.9% | growth (NCI-H522 lung; 10 µM unless noted): 47.1% | growth (A549/ATCC NSCLC; 10 µM unless noted): 44.1% | growth (786-0 renal; 10 µM unless noted): 88.3% | growth (COLO 205 colon; 10 µM unless noted): 115% | growth (DU-145 prostate; 10 µM unless noted): 43.1% | growth (K-562 leukemia; 10 µM unless noted): 20.3% | growth (MALME-3M melanoma; 10 µM unless noted): -6.11% (active) | growth (MDA-MB-231 breast; 10 µM unless noted): 54.9% | growth (RXF 393 renal; 10 µM unless noted): 85.6% | growth (SF-268 CNS; 10 µM unless noted): 34% | growth (SF-295 CNS; 10 µM unless noted): 54.2% | growth (SF-539 CNS; 10 µM unless noted): 83.4% | growth (UACC-257 melanoma; 10 µM unless noted): 24%

CC(=O)/C=C/c1ccc(N(C)Cc2ccc(C(C)(C)C)cc2)cc1
growth (NCI-H23 lung; 10 µM): 75.5% | growth (NCI-H23 lung; 100 µM): -10.1% (active) | growth (NCI-H226 lung; 10 µM): 85.1% | growth (NCI-H226 lung; 100 µM): -82.3% (active) | growth (NCI-H322M lung): -64.5% [100 µM] (active) | growth (HOP-62 NSCLC; 10 µM): 97.6% | growth (HOP-62 NSCLC; 100 µM): -34.8% (active) | growth (NCI-H460 lung; 10 µM): 96.9% | growth (NCI-H460 lung; 100 µM): -63.7% (active) | growth (HOP-92 NSCLC; 10 µM): 77.3% | growth (HOP-92 NSCLC; 100 µM): -92.6% (active) | growth (NCI-H522 lung; 10 µM): 77.1% | growth (NCI-H522 lung; 100 µM): -76.4% (active) | growth (A549/ATCC NSCLC; 10 µM): 89.6% | growth (A549/ATCC NSCLC; 100 µM): -48.6% (active) | growth (786-0 renal; 10 µM): 97.3% | growth (786-0 renal; 100 µM): -75% (active) | growth (COLO 205 colon; 10 µM): 113% | growth (COLO 205 colon; 100 µM): -72% (active) | growth (DU-145 prostate; 10 µM): 96.6% | growth (DU-145 prostate; 100 µM): 0.731% (active) | growth (K-562 leukemia; 10 µM): 59.5% | growth (K-562 leukemia; 100 µM): -12.4% (active) | growth (MALME-3M melanoma; 10 µM): 89.3% | growth (MALME-3M melanoma; 100 µM): -88.1% (active) | growth (MDA-MB-231 breast; 10 µM): 103% | growth (MDA-MB-231 breast; 100 µM): -70.6% (active) | growth (RXF 393 renal; 10 µM): 106% | growth (RXF 393 renal; 100 µM): -90.6% (active) | growth (SF-268 CNS; 10 µM): 102% | growth (SF-268 CNS; 100 µM): -76.8% (active) | growth (SF-295 CNS; 10 µM): 88.9% | growth (SF-295 CNS; 100 µM): -30.4% (active) | growth (SF-539 CNS; 10 µM): 98.9% | growth (SF-539 CNS; 100 µM): -69% (active) | growth (UACC-257 melanoma; 10 µM): 84.6% | growth (UACC-257 melanoma; 100 µM): -76.5% (active) | growth (M14 melanoma; 10 µM): 79.5% | growth (M14 melanoma; 100 µM): -65.3% (active)

CCOC(=O)CCCn1c(-c2ccccc2)cc(-c2ccccc2)c(C#N)c1=O
growth (NCI-H23 lung; 10 µM unless noted): 83.5% | growth (NCI-H226 lung; 10 µM unless noted): 89.5% | growth (NCI-H322M lung): 97.8% | growth (HOP-62 NSCLC; 10 µM unless noted): 93.7% | growth (NCI-H460 lung; 10 µM unless noted): 65.4% | growth (HOP-92 NSCLC; 10 µM unless noted): 48.3% | growth (NCI-H522 lung; 10 µM unless noted): 70.1% | growth (A549/ATCC NSCLC; 10 µM unless noted): 84.3% | growth (786-0 renal; 10 µM unless noted): 88.8% | growth (COLO 205 colon; 10 µM unless noted): 98.4% | growth (DU-145 prostate; 10 µM unless noted): 97.1% | growth (K-562 leukemia; 10 µM unless noted): 81.8% | growth (MALME-3M melanoma; 10 µM unless noted): 108% | growth (MDA-MB-231 breast; 10 µM unless noted): 86.8% | growth (RXF 393 renal; 10 µM unless noted): 79.2% | growth (SF-268 CNS; 10 µM unless noted): 88.4% | growth (SF-295 CNS; 10 µM unless noted): 69.2% | growth (SF-539 CNS; 10 µM unless noted): 81.5% | growth (UACC-257 melanoma; 10 µM unless noted): 90.5%

COc1ccc(C(=O)/C=C/c2ccc(OCc3cccc(C(F)(F)F)c3)c(OC)c2)cc1OC
growth (NCI-H23 lung; 10 µM): 69.9% | growth (NCI-H23 lung; 100 µM): 11.1% | growth (NCI-H226 lung; 10 µM): 81.4% | growth (NCI-H226 lung; 100 µM): -12.8% (active) | growth (NCI-H322M lung): 11.7% [100 µM] | growth (HOP-62 NSCLC; 10 µM): 111% | growth (HOP-62 NSCLC; 100 µM): 5.03% (active) | growth (NCI-H460 lung; 10 µM): 78.9% | growth (NCI-H460 lung; 100 µM): 6.09% (active) | growth (HOP-92 NSCLC; 10 µM): 79.4% | growth (HOP-92 NSCLC; 100 µM): -17.4% (active) | growth (NCI-H522 lung; 10 µM): 53.8% | growth (NCI-H522 lung; 100 µM): -18.5% (active) | growth (A549/ATCC NSCLC; 10 µM): 73.1% | growth (A549/ATCC NSCLC; 100 µM): 14.9% | growth (786-0 renal; 10 µM): 122% | growth (786-0 renal; 100 µM): -3.87% (active) | growth (COLO 205 colon; 10 µM): 103% | growth (COLO 205 colon; 100 µM): 23.2% | growth (DU-145 prostate; 10 µM): 72.7% | growth (DU-145 prostate; 100 µM): 19.4% | growth (K-562 leukemia; 10 µM): 39.1% | growth (K-562 leukemia; 100 µM): 12.2% | growth (MALME-3M melanoma; 10 µM): 97.7% | growth (MALME-3M melanoma; 100 µM): 23.5% | growth (MDA-MB-231 breast; 10 µM): 79.9% | growth (MDA-MB-231 breast; 100 µM): -12.9% (active) | growth (RXF 393 renal; 10 µM): 97.7% | growth (RXF 393 renal; 100 µM): -13% (active) | growth (SF-268 CNS; 10 µM): 86.4% | growth (SF-268 CNS; 100 µM): 14.6% | growth (SF-295 CNS; 10 µM): 98.2% | growth (SF-295 CNS; 100 µM): 21.7% | growth (SF-539 CNS; 10 µM): 103% | growth (SF-539 CNS; 100 µM): 12% | growth (UACC-257 melanoma; 10 µM): 93.9% | growth (UACC-257 melanoma; 100 µM): 28.7%

COC1=CC(=O)C(OC)=C(O)C1=O
growth (NCI-H23 lung; 10 µM unless noted): 99.1% | growth (NCI-H226 lung; 10 µM unless noted): 102% | growth (NCI-H322M lung): 93.8% | growth (HOP-62 NSCLC; 10 µM unless noted): 97.9% | growth (NCI-H460 lung; 10 µM unless noted): 106% | growth (HOP-92 NSCLC; 10 µM unless noted): 106% | growth (NCI-H522 lung; 10 µM unless noted): 96.5% | growth (A549/ATCC NSCLC; 10 µM unless noted): 105% | growth (786-0 renal; 10 µM unless noted): 95.7% | growth (COLO 205 colon; 10 µM unless noted): 103% | growth (DU-145 prostate; 10 µM unless noted): 109% | growth (K-562 leukemia; 10 µM unless noted): 103% | growth (MALME-3M melanoma; 10 µM unless noted): 97.7% | growth (MDA-MB-231 breast; 10 µM unless noted): 100% | growth (RXF 393 renal; 10 µM unless noted): 104% | growth (SF-268 CNS; 10 µM unless noted): 107% | growth (SF-295 CNS; 10 µM unless noted): 102% | growth (SF-539 CNS; 10 µM unless noted): 92.4% | growth (UACC-257 melanoma; 10 µM unless noted): 97.4%
